Assay results reported in PubChem BioAssay AID1578 (Sanford-Burnham Center for Chemical Genomics, 2009).
Out of some 290,000 compounds screened, about 3,000 (1%) were called active. This excerpt belongs to a sample that is enriched for actives. A number with no mark means an inactive call. Cut-off read from the data, not from the text of the source: active = inhibition mostly above about 36% (no sharp cut-off); inactive = mostly below about 34%.

Assay: NOD1 signaling inhibitors, primary screen, cell-based, luminescence, uHTS (AID 1578);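 note: HEK-293T reporter cells stimulated with the NOD1 agonist gamma-tri-DAP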
Settings: NOD1-driven NF-kB luciferase reporter cells, at 4 µM, hits give high values

Compared with `COc1ccc(C(=O)NCc2nnc(SCC(=O)N3CCCCC3)o2)cc1OC`, `O=C(NCc1nnc(SCC(=O)N2CCCC2)o1)c1ccccc1` is lower in inhibition: 8.1% for the first, -0.1% for the second.

First: CCOc1ccc(-c2nnc3n2N=C(c2ccc(OC)cc2)CS3)cc1
Second: COc1ccc(-c2nnc3n2N=C(C)CS3)cc1
The inhibition of the first is lower: 4.9% for the first, 8.4% for the second.

First: Cc1ccc(Cl)cc1NC(=O)C1CCCN(S(=O)(=O)c2c(C)noc2C)C1 (stereo not drawn)
Second: COc1ccc(C(=O)N2CCC(C(=O)c3c(C)cc(C)cc3C)CC2)cc1
The inhibition of the first is lower: -22.6% for the first, -8.8% for the second.

Compared with `O=C(O)CCCCCNCc1ccncc1`, `Cc1cc(=O)oc2c(C)c(OCC(=O)NCCCn3ccnc3)ccc12` is higher in inhibition: -8% for the first, 1.8% for the second.

First: COc1ccc(OC)c(-c2csc(NC(=O)C3=NN(c4ccccc4)C(=O)CC3)n2)c1
Second: CCc1ccc(-c2csc(NC(=O)C3=NN(c4ccccc4)C(=O)CC3)n2)cc1
The inhibition of the first is lower: -27.4% for the first, 51.4% for the second.

First: CCOC(=O)c1ccc(NS(=O)C23CC4CC(CC(C4)C2)C3)cc1 (stereo not drawn)
Second: COC(=O)c1ccc(NC(=O)c2ccccc2NS(C)(=O)=O)cc1
The inhibition of the first is lower: -39.1% for the first, -12% for the second.

Compared with `CCN(CC)S(=O)(=O)c1ccc2oc(C(=O)NCCCN3CCOCC3)c(C)c2c1`, `Cc1ccc(-c2nnn(CC(=O)N(CCN3CCOCC3)C(C(=O)NC(C)(C)C)c3ccc(C)o3)n2)cc1` (stereo not drawn) is lower in inhibition: -9.1% for the first, -14.8% for the second.

First: Cc1cccc(N2CCN(C(=O)NC3CCCCC3)CC2)c1C
Second: O=C(C1CCC(=O)N(C2CCCC2)C1)N1CCN(c2ccccc2Cl)CC1 (stereo not drawn)
The inhibition of the first is lower: -19.6% for the first, -2.7% for the second.

First: CC[C@@]12C(=O)N(c3cccc(Br)c3)C(=O)N1[C@H](c1ccc(Cl)cc1)[C@@H]1C(=O)N(C3CCCCC3)C(=O)[C@@H]12
Second: O=C1[C@H]2[C@@H](c3ccc(F)cc3)N3C(=O)N(c4cccc(Br)c4)C(=O)[C@@]3(Cc3ccc(Cl)cc3)[C@H]2C(=O)N1C1CCCCC1
The inhibition of the first is higher: 10.3% for the first, -14.3% for the second.

First: COc1c(OC)c(O)c2c(=O)cc(-c3c(O)cccc3O)oc2c1OC
Second: O=c1cc(-c2c(F)c(F)c(F)c(F)c2F)oc2ccccc12
The inhibition of the first is lower: 2.2% for the first, 36.7% for the second.

Going from `Cc1cccc(NC(=O)Cc2c(F)cccc2Cl)n1` to `Cc1ccc(C(=O)COC(=O)c2cc(Cl)nc3ccccc23)cc1C`, the inhibition rises from -46.6% to -37.6%.

First: O=[N+]([O-])c1ccc(Nc2ccc(F)cc2)cc1
Second: C/C(=N\NC(=O)c1c(Br)cnn1C)c1ccc(NC(=O)c2ccc(F)cc2)cc1
The inhibition of the first is higher: -11.9% for the first, -45.8% for the second.

Compared with `Cc1nsc(Nc2ccccc2)c1C#N`, `CCOC(=O)c1[nH]c2ccccc2c1NC(C)=O` is lower in inhibition: 16.5% for the first, 2.4% for the second.

First: CN1CCN(/N=C/c2ccc(N(C)c3ccccc3)cc2)CC1
Second: O=C(c1ccc2nc(-c3ccco3)c(-c3ccco3)nc2c1)N1CCN(c2ccccc2)CC1
The inhibition of the first is lower: -6.9% for the first, 3.4% for the second.

Going from `O=C(OCc1ccccc1)c1cccnc1Cl` to `COC(=O)C(Cc1ccccc1)NC(=O)c1cccc(S(=O)(=O)N(C)C)c1` (stereo not drawn), the inhibition falls from -18.1% to -41.3%.

Compared with `CN(Cc1ccon1)Cc1cn(C)nc1-c1ccc2c(c1)OCCO2`, `Cn1cc(CNCc2cn[nH]c2-c2ccc(F)cc2)c(-c2ccc3c(c2)OCCO3)n1` is higher in inhibition: -26.3% for the first, -22.2% for the second.

Compared with `C/C(=N\NC(=O)C1CC1(c1ccccc1)c1ccccc1)c1cccc([N+](=O)[O-])c1` (stereo not drawn), `CC(=O)Nc1ccc(N=Cc2c(O)c(C(=O)Nc3ccccc3)cc3ccccc23)cc1` is higher in inhibition: -12.5% for the first, 39.6% for the second.

Going from `CC(=O)Nc1ccc(N=Cc2c(O)ccc3ccccc23)cc1` to `COC(=O)c1ccccc1NS(=O)(=O)c1ccc(NC(C)=O)cc1`, the inhibition rises from -20% to 0.6%.

Compared with `O=C(Nc1ccc(NS(=O)(=O)c2ccccc2)cc1)c1cccnc1`, `CC(C)(C)n1cnc2cc(NS(=O)(=O)c3ccc(Br)cc3)ccc21` is higher in inhibition: -23.8% for the first, 7.7% for the second.

Going from `Cc1oc2c(c(=O)c1C)C(=O)CC(c1ccccc1)C2` (stereo not drawn) to `Cc1c(C(=O)O)[nH]c2c1C(=O)CC(c1ccccc1)C2` (stereo not drawn), the inhibition rises from -15.6% to -0.4%.

Compared with `CCc1noc(C)c1C(=O)Nc1ccccc1C(C)(C)C`, `Cc1oc2ccc(O)c(CN(C)C)c2c1C(=O)c1ccccc1` is lower in inhibition: 38.7% for the first, -26.2% for the second.

Going from `Cc1ccc(-c2nc(N3CCOCC3)sc2C(=O)N2CCOCC2)cc1` to `Cc1cc(C)cc(NC(=O)COc2ccc(C(=S)N3CCOCC3)cc2)c1`, the inhibition falls from -12.2% to -14.5%.

First: Cc1ccc(CNC(=O)Nc2ccc(OC(F)(F)F)cc2)n1C
Second: COc1ccc(NC(=O)CN(c2ccc(OC)cc2)S(=O)(=O)c2c(C)nn(C)c2C)cc1
The inhibition of the first is lower: -21.3% for the first, -15.1% for the second.

Compared with `COc1cc(OC)cc(C(=O)Nn2cc(C(=O)Nc3ccccc3F)c3ccccc3c2=O)c1`, `Cc1cc(/C=C2/C(=O)NN(c3ccccc3)C2=O)c(C)n1-c1cccc(O)c1` is higher in inhibition: -16.8% for the first, -15.4% for the second.

First: C=CCNC(=O)[C@@H]1CSC2c3ccc(OC)c(OC)c3C(=O)N21 (stereo partly drawn)
Second: Cc1cc(/C=C2\SC(=S)NC2=O)c(C)n1-c1cccc(O)c1
The inhibition of the first is higher: -8.1% for the first, -11.9% for the second.

Going from `Cc1ccc(C2C3C(=O)N(c4ccc(C)cc4)C(=O)C3N3CCCN23)cc1` (stereo not drawn) to `Cc1ccc(N2CC(C(=O)N3CCCc4ccccc43)CC2=O)cc1` (stereo not drawn), the inhibition falls from -7.6% to -10.4%.

First: Cc1ccc(C)c(N2CCN(C(=O)c3ccc4nc(-c5ccco5)c(-c5ccco5)nc4c3)CC2)c1
Second: CCOc1cc(C(C(=O)NCC2CCCO2)N(C(=O)Cn2nnc3ccccc32)c2ccccc2C(C)=O)ccc1O (stereo not drawn)
The inhibition of the first is higher: -1.9% for the first, -47.9% for the second.

Going from `O=C(CN1C(=O)c2ccccc2C1=O)Nc1cc([N+](=O)[O-])ccc1O` to `Cc1cc(/C=C2\SC(=O)N(C)C2=O)c(C)n1-c1ccc(O)cc1`, the inhibition rises from -38.7% to 0.7%.

First: Cc1ccc(-n2c(C)cc(C3=NNC(=NC4CC4)SC3)c2C)cc1C
Second: COc1ccc(-n2c(C)cc(C3=NNC(=NC4CC4)SC3)c2C)cc1
The inhibition of the first is lower: -21.7% for the first, -7.5% for the second.

Compared with `COCCCN=C1NN=C(c2cc(C)n(-c3ccccc3F)c2C)CS1`, `Cc1cc(C2=NNC(=NC3CC3)SC2)c(C)n1-c1c(C)n(C)n(-c2ccccc2)c1=O` is lower in inhibition: 10.1% for the first, -12.6% for the second.

First: COc1ccc(-c2cc3nc(C)cc(C)n3n2)cc1
Second: COc1ccc(-c2cc3nc(C)cc(N)n3n2)cc1
The inhibition of the first is lower: -76.5% for the first, -3.5% for the second.

Going from `COc1ccc(/C(C)=N/NC(=O)c2nnn(-c3nonc3N)c2CN(C)c2ccccc2)cc1` to `CC/C=C/C(=O)N1CC2(CC(c3cccc(NC(=O)CC(c4ccccc4)c4ccccc4)c3)=NO2)C[C@@H]1C(N)=O` (stereo partly drawn), the inhibition rises from -7.2% to -0.2%.

First: CCC(=O)NC(=S)Nc1ccccc1C(=O)NC1CCCCC1
Second: CCN(CC)C(=O)CSc1nc2ccccc2c(=O)n1OC(C)C
The inhibition of the first is lower: -10.9% for the first, 8% for the second.

First: CCOC(=S)SCc1cn2ccc(C)cc2n1
Second: COc1ccc(-n2c(C)cc(/C=C3/SC(=S)N(C)C3=O)c2C)cc1
The inhibition of the first is higher: 8.3% for the first, -25.3% for the second.

First: Cc1oc2ccc(O)c(CN3CCOCC3)c2c1C(=O)c1ccc(Cl)cc1
Second: Cc1ccc(/C=C2\SC(=S)N(c3cccnc3)C2=O)cc1
The inhibition of the first is higher: 27.5% for the first, -15% for the second.

Going from `Cc1cc(/C=C2\SC(=S)N(Cc3ccco3)C2=O)c(C)n1-c1cccnc1` to `CC(c1ccccc1)n1c(N2CCNCC2)nc2c1c(=O)[nH]c(=O)n2C` (stereo not drawn), the inhibition falls from 8.2% to -36.1%.

First: CCOC(=O)c1c(NC(=O)CSc2nnc(C)c(=O)[nH]2)sc2c1CCCC2
Second: CCOC(=O)c1c(NC(=O)CSc2nnc(C)c(=O)[nH]2)sc(C)c1C
The inhibition of the first is lower: 11.2% for the first, 17.3% for the second.

For `CCOC(=O)/C(=C\c1ccc(OC(F)F)cc1)C1=Nn2c(nnc2-c2ccc(Cl)cc2)SC1`, the inhibition was 92.7% (active).
In the case of `O=C1[C@H]2[C@@H](c3ccc(Cl)cc3)N3C(=O)N(c4cccc(Br)c4)C(=O)[C@@]3(Cc3ccc(Cl)cc3)[C@H]2C(=O)N1C1CCCCC1`, the inhibition is reported as 45.6% (active).
In the case of `O=c1cc(-c2c(F)c(F)c(F)c(F)c2F)oc2c(F)c(F)c(F)c(F)c12`, the inhibition is reported as 98.7% (active).
With `Cc1nsc(Nc2ccc([N+](=O)[O-])cc2)c1C#N` the inhibition was 60.4% (active).
With `Cn1cc(CNCc2ccc(OC(F)(F)F)cc2)c(-c2ccc3c(c2)OCCO3)n1` the inhibition was 75.4% (active).
With `CCOc1cc(Br)c(Br)c(C=Nc2ccc(NC(C)=O)cc2)c1O` the inhibition was 78% (active).
In the case of `CS(=O)(=O)c1sc(C#N)c2c1C(=O)CC(c1ccccc1)C2` (stereo not drawn), the inhibition is reported as 43.9% (active).
In the case of `Cc1cccc(N2CCN(C(=O)c3ccc4nc(-c5ccco5)c(-c5ccco5)nc4c3)CC2C)c1` (stereo not drawn), the inhibition is reported as 60.5% (active).
For `Cc1cc(C2=NNC(=NC3CC3)SC2)c(C)n1-c1ccccc1F`, the inhibition was 96.7% (active).
With `Cc1cc(C2=NNC(=NC3CC3)SC2)c(C)n1-c1ccccc1` the inhibition was 98.3% (active).
For `COc1ccc(-c2cc3nc(C)cc(-c4ccc(OC)cc4)n3n2)cc1`, the inhibition was 66.8% (active).
In the case of `Cc1oc2c(Cl)c(Cl)c(O)c(CN(C)C)c2c1C(=O)c1ccc(Cl)cc1`, the inhibition is reported as 65.8% (active).
In the case of `Cc1cc(/C=C2/SC(=S)N(c3ccc([N+](=O)[O-])cc3)C2=O)c(C)n1-c1cccnc1`, the inhibition is reported as 74.8% (active).
With `CCOC(=O)c1c(NC(=O)CSc2nnc(C)c(=O)[nH]2)sc(C)c1-c1ccc(C)cc1` the inhibition was 43.1% (active).
